HTT cytoprotect: cytoprotection in Huntington HTT-Q103 PC12 cell model | Potency, µM (titrated, usually from 56.4 µM), for inactives: cytoprotection (ATP increase), hits mostly activators | PC12 HTT-Q103 induced, cytoprotection, ATP luminescence, 40 h | actives 0.14% (n = 230,000); further: potency means the concentration at half of the fitted maximal effect; % of control where 0% means no effect; nearly all actives have a fitted effect of over 45% in size
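Huntington model: PC12 line, ecdysone-inducible HTTQ103 exon1–GFP, tebufenozide 100 nM. Test articles in a dose series. Endpoint luminescence from cellular ATP.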
IMPase cell inh: membrane-permeable compound that blocks inositol monophosphatase | P97697 | CHO-M1 cells, IP1 accumulation, HTRF TR-FRET ratio | inhibition (IP1 accumulation), % at 46.1 µM | 120,000 tested, under 10 active | AID 901; active means well fitted curve in the direction sought with a large enough effect in the signal ratio, not every such curve was filed as active; inconclusive means small, poorly fitted or top-dose-only effect, or a change in a side signal; inactive means no such curve, though single readings can be large or run the other way; the % refers to the signal ratio;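 further: cells stimulated with carbachol in lithium chloride buffer; plate controls were DMSO basal wells for no effect and reference inhibitor wells for full effect; higher means more IMPase inhibition seen as more IP1 and lower FRET ratio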
Target sequence (P97697 whole entry, looked up): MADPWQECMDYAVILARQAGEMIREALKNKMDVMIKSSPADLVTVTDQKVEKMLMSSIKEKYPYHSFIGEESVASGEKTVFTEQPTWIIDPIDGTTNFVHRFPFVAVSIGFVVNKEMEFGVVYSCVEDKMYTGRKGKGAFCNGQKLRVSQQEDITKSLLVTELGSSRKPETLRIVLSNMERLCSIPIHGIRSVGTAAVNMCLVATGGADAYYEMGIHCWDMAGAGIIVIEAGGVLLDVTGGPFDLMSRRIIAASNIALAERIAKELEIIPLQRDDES
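Cellular IMPase inhibition is scored as a rise in cytosolic IP1, detected by competitive TR-FRET between d2-labelled IP1 and a europium anti-IP1 antibody. M1-expressing CHO cells were stimulated with carbachol for 30 min at 37C, with lithium (50 mM LiCl) present in the buffer.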
PNC assembly inh: blocks assembly of the perinucleolar compartment | PC3M PTB-GFP, PNC prevalence imaging, 16 h; stronger effect = lower value | activity change (PNC), negative = inhibition, % at 10 µM | actives 3.1% (n = 140,000) | AID 2417;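 active means readout at or below -70, meaning at least 70% loss of cells showing the perinucleolar compartment, a nuclear body marking cancer cells; inconclusive means readout between -30 and a set limit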;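 further: plate controls were DMSO wells for no effect and camptothecin positive control wells for full effect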
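PC3M cells stably expressing PTB-GFP, 750–1000 cells/well, treated 16 h at 37 °C with compound (23 nl of library stock), in duplicate. After paraformaldehyde fixation and Hoechst stain, imaged at 20x; PNC prevalence scored by image analysis.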
HttQ103 aggreg: inhibitors of mutant huntingtin aggregate formation in PC12 cells; actives 1.1% (n = 220,000); Potency, µM (highest dose often 46.1 µM), for the others: at the highest dose activity change, negative = inhibition, most hits filed as inhibitors; PC12 HttQ103-GFP aggregates, Acumen cytometry, 40 h; further: potency means the concentration at half of the fitted maximal effect; on the % scale 0 is the no-effect control and ±100 the full control effect; nearly all actives have a fitted effect of over 60% in size
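Using laser scanning cytometry, GFP-positive aggregates were counted after lysis of PC12 cells induced with 100 nM tebufenozide to express HTT exon 1 Q103–GFP. Compounds were tested in titration.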
NPSR antagonist: blocks cAMP signaling of the human neuropeptide S receptor; Q6W5P4; CHO-NPSR cells, cAMP TR-FRET, antagonist mode; Potency, µM (top dose mostly 38.3 µM), inactives show at the top dose activity change, negative = inhibition, usual class: inhibitors; actives 1% (n = 220,000); further: potency means the concentration at half of the fitted maximal effect; on the % scale 0 is the no-effect control and ±100 the full control effect; nearly all actives have a fitted effect of over 50% in size
Target sequence (Q6W5P4 whole entry, looked up): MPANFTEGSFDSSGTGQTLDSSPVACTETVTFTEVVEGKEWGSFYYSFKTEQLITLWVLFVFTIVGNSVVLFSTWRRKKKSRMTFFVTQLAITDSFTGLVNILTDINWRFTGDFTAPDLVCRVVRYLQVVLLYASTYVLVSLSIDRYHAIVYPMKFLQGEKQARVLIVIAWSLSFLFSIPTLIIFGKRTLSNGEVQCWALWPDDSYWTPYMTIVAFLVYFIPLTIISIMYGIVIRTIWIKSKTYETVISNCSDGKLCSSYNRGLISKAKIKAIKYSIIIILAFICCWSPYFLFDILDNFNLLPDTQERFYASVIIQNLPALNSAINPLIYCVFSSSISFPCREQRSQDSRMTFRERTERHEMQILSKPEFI
12-hLO inh: inhibitors of human 12-lipoxygenase (ALOX12); purified 12-hLO, xylenol orange hydroperoxide absorbance; Potency, µM (doses to about 57.1 µM), for inactives: at the top dose activity change, negative = inhibition, actives largely listed as inhibitors; actives 0.12% (n = 150,000); AID 1452; further: potency means the concentration at half of the fitted maximal effect; on the % scale 0 is the no-effect control and ±100 the full control effect; nearly all actives have a fitted effect of over 55% in size
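150 nM 12hLO, 25 mM Hepes pH 7.0 + 0.01% Triton X-100; cpd preinc 15 min RT; 40 uM arachidonic acid, 30 min RT; Fe-XO 30 min; A573/A405 ratio as read-out.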
An asterisk follows results filed as active; ? = inconclusive; . = not tested or not shown; [ ] = dose if it differs, or a comment. Shown are actives, neighbours in structure and some others; about 3.3% of the full set was active somewhere. Unless noted, the call rests on the fitted dose curve; in most records, active means well fitted curve in the direction sought with a large enough effect; inconclusive means small, poorly fitted or top-dose-only effect, or another doubt; inactive means no such curve, though single readings can be large; an effect the other way counts as inactive or inconclusive.

SMILES	HTT cytoprotect	IMPase cell inh	PNC assembly inh	HttQ103 aggreg	NPSR antagonist	12-hLO inh
O=C(Nc1ccccc1)Nc1ncc([N+](=O)[O-])s1	14%[10 µM]	.	.	11µM*	-47%	.
CCC(C)Nc1nc(C)nc2c1oc1ccccc12 (stereo not drawn)	?	.	.	34%[9.22 µM]	?	.
CCc1ccc(-n2nc3ccc(NC(=O)COc4ccc(OC)cc4)cc3n2)cc1	.	7	.	.	.	.
C=CCOCC1CN2C(CCC(C)C2c2ccc(Br)cc2)C(=O)O1 (stereo not drawn)	4%[10 µM]	.	.	.	.	.
Cc1ccc(NC(=S)N/N=C/c2c(C)nn(-c3ccccc3)c2N2CCCC2)cc1	3%[10 µM]	-6	-25	28%	-13%[46.1 µM]	-4%
Cc1cccc2cc(C3CC(c4ccco4)=NN3S(=O)(=O)c3ccccc3)c(Cl)nc12 (stereo not drawn)	15%[10 µM]	.	-91*	6%	-5%	-2%
CC(C)Cc1csc(NC(=O)c2ccccc2Cl)c1C(=O)O	-15%[10 µM]	.	-13	2%	-10%	-7%
CC(C)Cc1csc(NC(=O)c2ccc(Cl)cc2)c1C(=O)O	11%[10 µM]	14	-9	22µM*	-7%[46.1 µM]	-7%
COc1ccc(CN2C(=O)NC3(CCOc4ccccc43)C2=O)cc1F (stereo not drawn)	-32%[10 µM]	6	-80*	1%	-6%	-4%
CCOc1ccc(N2C(=O)CC(NCCNc3ccc([N+](=O)[O-])cn3)C2=O)cc1 (stereo not drawn)	-9%	.	.	-19%	-7%	.
Oc1ccc(CCC2CCCCN2Cc2nc(C3CC3)no2)cc1 (stereo not drawn)	3%[10 µM]	.	.	26%[9.22 µM]	17%	.
Cc1ccc(C)c(NC(=S)NCc2ccc3[nH]c4c(c3c2)CCCC4)c1	.	.	-16	?	-34%	?
C=CCSc1nnc(NC(=O)c2cccc(S(=O)(=O)N(C)c3ccccc3)c2)s1	-18%[0.074 µM]	.	53	10µM*	-31%	0%
COc1ccccc1C(c1c(N)n(C)c(=O)n(C)c1=O)C(C)[N+](=O)[O-] (stereo not drawn)	15%[10 µM]	.	.	-19%[9.22 µM]	4%	.
Cc1cccc(-n2c(N)cc(=O)nc2SCC(=O)Nc2nnc(CC(C)C)s2)c1	2%	-1	-4	-4%[9.22 µM]	-12%[46.1 µM]	1%
O=C1C(Cl)=C(Nc2ccc3cn[nH]c3c2)C(=O)c2ccccc21	-98%[10 µM]	.	.	4µM*	6.3µM*	.
CCOC(=O)c1ccc(NCC(O)COc2ccccc2)cc1 (stereo not drawn)	?	5	-119*	4%	-6%	-3%
CNC(=S)Nc1cc(C(F)(F)F)ccc1Cl	.	.	-86*	13%	7%	-1%
COc1ccccc1N1CCN(C(=O)c2oc3ccc(Br)cc3c2C)CC1	.	.	-95*	4%	-23%	0%
Cc1ccccc1NC(=O)C(=Cc1ccc(C(=O)O)cc1)C(=O)Nc1ccccc1C	40%[10 µM]	.	.	6.3µM*	4µM*	.
CCCCc1ccc(NC(=S)Nc2ccc(Cl)c(S(=O)(=O)N(C)C)c2)cc1	-21%[10 µM]	.	-119*	-11%	-5%	-7%
COc1cc([C@@H]2c3cc4c(cc3[C@@H](O[C@@H]3O[C@H]5CO[C@@H](C)O[C@@H]5[C@@H](O)[C@H]3O)[C@@H]3COC(=O)[C@@H]23)OCO4)cc(OC)c1O	-33%	-3	.	.	.	-7%
NC(=O)C[C@@H](N)c1nn[nH]n1	-14%[10 µM]	.	.	.	.	1%[11.4 µM]
Cc1ccc(F)cc1CNC(=O)c1cc(COc2ccc3ncccc3c2)on1	-2%	.	.	13µM*	17%	.
CC1(C)CC(=O)C(C=NCCCO)=C(O)C1	3%	-1	-87*	-1%	-6%[46.1 µM]	-1%
SMILES	HTT cytoprotect	IMPase cell inh	PNC assembly inh	HttQ103 aggreg	NPSR antagonist	12-hLO inh
COc1ccc(O)c(C2=Nc3ccccc3N=C(c3ccco3)C2)c1	19%	2	2	-12%	-14%[46.1 µM]	-1%
Nc1nc(SCC(=O)c2c(N)n(Cc3ccccc3)c(=O)[nH]c2=O)n[nH]1	-13%[10 µM]	.	.	7%[9.22 µM]	13%	.
COc1ccc(OC)c(-n2c(-c3ccccc3)n[nH]c2=S)c1	-24%	-8	-8	19%	-3%[46.1 µM]	-2%
CCOC(=O)N1CCN(S(=O)(=O)c2ccc(C(=O)Nc3nnc(C4CC4)o3)cc2)CC1	33%[10 µM]	.	-16	?	-5%	0%
CC(C)c1nc(SCC(=O)N2CCOCC2)c2c(=O)n(C)c(=O)n(C)c2n1	-16%	-1	-106*	2%	3%[46.1 µM]	4%
COc1ccc(-c2ccc(OC)c([C@H]3[C@H]4C=CC[C@@H](C)[C@@H]4C(=O)N3Cc3ccccc3)c2)cc1OC	?	.	.	-16%[9.22 µM]	?	.
O=C(Nc1ccccc1)NC1(C(=O)NCCCN2CCOCC2)CCCCC1	-9%[10 µM]	-2	-3	4%	3%[46.1 µM]	0%
Cc1ccc(CN(c2ccc(C(=O)N3CCCC3)cc2)S(C)(=O)=O)cc1	6%	3	-83*	-15%	-19%[46.1 µM]	-4%
CCCCCC1CC(CC(=O)Nc2nncs2)C(=O)O1 (stereo not drawn)	-19%[10 µM]	1	-100*	-15%	0%[46.1 µM]	-7%
Cc1ccc(Cn2ncc(Cl)c(Cl)c2=O)cc1	14%[10 µM]	.	-105*	?	-47%	-2%
O=[N+]([O-])c1c(Nc2ccccn2)cc(Cl)c2nonc12	-15%[10 µM]	.	.	13%[9.22 µM]	10µM*	.
Cc1ccccc1N1C(=O)c2cccc3c(N(C)CCO)ccc(c23)C1=O	-6%	6	-80*	-15%	-18%[46.1 µM]	-5%

Bioassay records (PubChem)
